Shown are actives, neighbours in structure and some others; about 7.9% of the full set was active somewhere.
HCMV antiviral: blocks human cytomegalovirus replication; HFF cells, HCMV-luciferase reporter, 72 h; stronger effect = lower value; activity change, negative = inhibition, % at 57.5 µM; actives 4.5% (n = 410,000); in the data active means activity change below about -60%; inconclusive means no clear call, values can overlap the other calls; inactive means above about -39%
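Two compound doses tested in HFFs infected with HCMV-luciferase, MOI 1 PFU/cell, 72 h at 37C. Lysate luminescence read with OneGlo; data normalized against buffer-only and 10uM Salinomycin inhibitor controls.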
HCV inhibitor: blocks hepatitis C virus | actives 3.4% (n = 340,000) | Huh7.5.1 HCVcc-Cre infection, luciferase reporter, 44 h | Potency, µM (top dose mostly 41.8 µM), for inactives: at the highest dose activity change, negative = inhibition, most hits filed as inhibitors; active means well fitted inhibition curve with a large enough effect; inconclusive means small, poorly fitted or top-dose-only effect, or another doubt; inactive means no such curve, though single readings can be large or run the other way; further: potency means the concentration at half of the fitted maximal effect
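Luciferase read-out (15 sec integration) after a 15 min room-temperature substrate step quantifies HCVcc-Cre infection. Cells, 1,000 per well, had compound added 4 h post-plating, then virus at ~0.5 moi, and were cultured 44 h.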
Lassa entry inh: inhibitors of Lassa virus binding or cell entry; Potency, µM (titrated, usually from 37.9 µM), inactives show top-dose activity change, negative = inhibition, usual class: inhibitors; Lassa virus pseudotype entry inhibition, cell reporter; actives 1.2% (n = 300,000); calls by dose curve; tested in HEK293 cells; further: potency means the concentration at half of the fitted maximal effect; nearly all actives have a fitted effect of over 50% in size
MARV entry inh: blocks Marburg virus binding to or entry into cells; AID 540276; Potency, µM (titrated, usually from 37.8 µM), inactives show at the highest dose activity change, negative = inhibition, actives largely listed as inhibitors; actives 1.8% (n = 300,000); Marburg virus pseudotyped entry inhibition, cell reporter; calls by dose curve; tested in HEK293 cells; further: potency means the concentration at half of the fitted maximal effect
FMDV inh: antivirals against foot and mouth disease virus; FMDV antiviral cell-based qHTS; Potency, µM (titrated, usually from 57.9 µM), inactives show at the highest dose activity change, negative = inhibition, usual class: inhibitors; actives 1.2% (n = 410,000); AID 1159524; calls by dose curve; tested in HEK293T cells; further: read-out not given here; potency means the concentration at half of the fitted maximal effect; nearly all actives have a fitted effect of over 45% in size
* hit, by the source's call; u = inconclusive; x = no result shown; + = active, no number; ! = not confirmed by another sample; [ ] = remark or other dose. On the % scale 0 is the no-effect control and ±100 the full control effect.

SMILES	HCMV antiviral	HCV inhibitor	Lassa entry inh	MARV entry inh	FMDV inh
COc1ccc(-c2cc(C(F)(F)F)nc(SCC(=O)NC(C)c3ccccc3)n2)cc1 (stereo not given)	-36	x	4%[46.1 µM]	-20%[46.1 µM]	-9%
Cc1cccc(C(=O)N2CCCC(CCC(=O)N3CCN(c4ccccn4)CC3)C2)c1C (stereo not given)	-86*	u	x	x	u
CCOC(=O)C1(Cc2ccccc2Cl)CCN(C(=O)CN2CCOC2=O)CC1	1	10%	u	u	20%
Oc1ccccc1-c1nc(NCc2ccccc2)c2ccccc2n1	-31	11µM*	-31%[46.1 µM]	u	-16%
COC(=O)[C@]1(C)CC[C@@]2(C)CC[C@@]3(C)C4=CCc5c(cc(O)c(O)c5C)[C@]4(C)CC[C@@]3(C)C2C1 (stereo not given in full)	x	x	x	x	20µM*
COc1ccccc1CNC(=O)CSc1ccsc1[N+](=O)[O-]	4	0%	x	x	36%
Cc1cccc(C(=O)n2nc(-c3cccnc3)nc2NCc2ccc(F)cc2)c1	5	x	12%[46.1 µM]	5%[46.1 µM]	5%
Cc1ccc(CSC2=Nc3ccccc3C3=NC(=O)CN23)cc1	u	7.9µM*	u	u	-11%
Cc1ccc(C(=O)N2CCN(Cc3ccc4c(c3)OCO4)CC2)c(Cl)c1	-31	11µM*	-23%[46.1 µM]	u	u
COc1ccc(C(=O)Cn2c(NCCCl)nc3ccccc32)cc1	-11	-11%	x	x	-2%
CCCC(=O)c1ccc(OC(=O)c2c(-c3ccccc3Cl)noc2C)cc1	-20	x	u	x	0%
COc1ccc(CCNC(=O)c2cccc(S(=O)(=O)N3CCCCC3)c2)cc1	-66*	u	-22%[46.1 µM]	-25%[46.1 µM]	-18%
CCOc1ccc2[nH]c3c(NCCc4ccc(OC)c(OC)c4)ncnc3c2c1	-66*	13µM*	u	u	-20%
COc1cc(C2C(C(=O)Nc3ccccc3C)=C(C)Nc3ncnn32)ccc1OCC(N)=O (stereo not given)	5	x	-3%[46.1 µM]	x	-4%
Cc1ccc2nc(-c3ccc(NC(=O)CSc4ccccc4)cc3)[nH]c2c1	u	11µM*	u	u	x
CC1(C)N=C(SCC(=O)Nc2ccc(Cl)cc2)C(c2ccccc2)=N1	-80*	u	-24%	u	-7%
NC(=S)Nc1cccc2cn[nH]c12	-10	2%	-9%	6%[46.1 µM]	-5%
CN(C)CCCNS(=O)(=O)c1ccc(NC2CCCCCC2)c([N+](=O)[O-])c1	-69*	5.6µM*	-2%[46.1 µM]	u	-26%
Cc1cc(Cl)ccc1Nc1ncnc2onc(C)c12	-9	x	4%[46.1 µM]	x	-22%
COC(=O)c1cn(C(=O)c2ccccc2Cl)c2ccccc12	-64*	u	u	u	-23%
O=C(NCc1ccccc1)Nc1cccn(Cc2ccccc2Cl)c1=O	u	13µM*	x	x	u
COc1ccc(NC(=O)c2c(Nc3ccccc3)sc(C(=O)c3ccc(F)cc3)c2N)cc1	-83*	6.3µM*	13µM*	6.3µM*	u
CCOc1ccc(-c2nc(CSCC(=O)NCc3ccco3)c(C)o2)cc1	u	u	u	u	-9%
COC(=O)C1=C(C)N(Cc2ccccc2)C(=NCc2cccc(Cl)c2)N[C@H]1c1ccccc1	x	u	x	x	-19%
CCn1cc(SCC(=O)NCc2ccc3c(c2)OCO3)c2ccccc21	26	10µM*	x	x	5%
SMILES	HCMV antiviral	HCV inhibitor	Lassa entry inh	MARV entry inh	FMDV inh
OCCC1CN(CC#Cc2ccccc2)CCN1C1CCCC1 (stereo not given)	-37	-4%	-22%[46.1 µM]	1%[46.1 µM]	-13%
COC(=O)c1cc2ccccn2c2c(C(=O)OC)c(C(=O)OC)cc1-2	46	u	-28%	u	u
CNC(=O)c1ccccc1NC(=O)c1cccc(S(=O)(=O)N2CCC(C)CC2)c1	-35	u	22µM*	u	0%
CN(C)S(=O)(=O)c1ccc(C(=O)Nc2c(C(=O)Nc3ccc(F)cc3)oc3ccccc23)cc1	11	x	-2%[46.1 µM]	-4%[46.1 µM]	36%
O=C(Nc1ccnn1C1CCN(Cc2ccc(OC(F)F)cc2)CC1)C1CCCC1	-23	22µM*	u	u	-25%
CC1(c2nnc(-c3cccc(Cl)c3)o2)CC(c2cccc([N+](=O)[O-])c2)=NO1 (stereo not given)	-11	7.9µM*	x	x	-22%
O=C(NCCc1cccs1)c1ccc(Cn2c(SCc3ccc(F)cc3)nc3cccnc32)cc1	46	x	x	-2%[46.1 µM]	-1%
O=C(Nc1ccccc1)Nc1ccc(Cl)c([N+](=O)[O-])c1	u	13µM*	u	u	-5%
CCN1C(=O)C(c2nnnn2-c2c(C)cccc2C)N(CCc2ccccc2)C1=O (stereo not given)	-8	x	x	x	x
COc1ccc(C(=O)C2CCCN(Cc3cnc(C)s3)C2)c(OC)c1 (stereo not given)	u	u	u	-9%[46.1 µM]	u
C=CCN1C(=O)[C@]2(O[C@H](C)CC3=CCCC32)c2c(Br)cccc21 (stereo not given in full)	x	x	u	2%[14.2 µM]	x
Cc1cc(C(=O)COc2ccc(C#N)cc2)c(C)n1-c1ccc2c(c1)OCO2	-66*	-20%	2%	-14%	u
O=C(OCc1cc(=O)n2cc(Br)ccc2n1)C1COc2ccccc2O1 (stereo not given)	-65*	13%	19%	14%	3%
CCc1ccc(OCC2c3cc(OC)c(OC)cc3CCN2C(=O)Cc2ccc(OC)c(OC)c2)cc1 (stereo not given)	12	x	u	x	-23%
CN1c2ccccc2[C@@]2(O)C(=O)[C@@]1(C)[C@@H]1c3ccccc3C[C@H]12	x	x	x	-28%[14.2 µM]	x
CNC(=O)Nc1ccccc1F	10	21%	1%	-2%	-18%
O=C(Nc1cccc(F)c1)C1CCN(S(=O)(=O)c2cccc3nsnc23)CC1	u	x	u	u	-25%
CCOc1ccccc1NC(=O)c1cn(C2CCCC2)c(=O)c2c1c1ccccc1n2C	u	x	u	u	-26%
Cc1ccc(NC(=S)N(CCN(C)C)Cc2cc3cccc(C)c3[nH]c2=O)cc1	-20	u	1%	u	-21%
CCN(CC)CC(O)Cn1c2ccccc2c2ccccc21 (stereo not given)	u	u	u	13µM*	-26%
O=C1OC(N2C(=O)CC[C@H]2C(=O)Nc2ccc3c(c2)OCO3)c2ccccc21 (stereo not given in full)	-15	0.89µM*	x	x	2%
CN(CC(=O)Nc1ccc(Cl)c(C(F)(F)F)c1)C(=O)Cc1n[nH]c(=O)c2ccccc12	-73*	u	u	-26%	u
N#Cc1sc2nc3c(cc2c1N)CCCC3	-64*	1%	-1%	u	0%
Cc1cccc(OCC(=O)Nc2ccc(N3CCN(C(=O)c4ccccc4)CC3)cc2)c1C	14	u	-18%	3%	14µM*
COc1ccc(S(=O)(=O)N2CCN(CC(=O)Nc3cc(Cl)ccc3Cl)CC2)cc1	-71*	-15%	-3%	u	-10%

Source: PubChem (National Center for Advancing Translational Sciences (NCATS))
